# ± gives the standard deviation of the averaged measurements.
# Assays:
# Assay in all cases: net action potential response of A-neuron (blank-subtracted) (spikes/s (Hz)); higher = stronger excitation
# Conditions in all cases: 10 µg on filter paper; neuron: A neuron (large spike amplitude)
# [1] = system: (+)-isopinocamphone A-neuron OSN class
# Outline: (§1)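 Tungsten electrodes recorded single sensilla on one fixed antenna of live lab-reared adult Ips typographus, kept under a humidified, charcoal-filtered 1.8 L/min airstream, while 10 μg of each compound in paraffin oil on filter paper in a pipette was delivered as a 0.5 s pulse at 0.3 L/min. Pre-stimulus-corrected A-neuron or B-neuron spike counts from AutoSpike, taken in 0.5 s windows, were expressed per second, blank-subtracted and averaged over 1–4 sensilla.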
# [2] = system: (5S,7S)-trans-conophthorin A-neuron OSN class
# Outline: as §1
# [3] = system: myrcene A-neuron OSN class
# Outline: as §1
# [4] = system: p-cymene A-neuron OSN class
# Outline: as §1
SMILES,net action potential response [1],net action potential response [2],net action potential response [3],net action potential response [4]
O=Cc1ccccc1 [Benzaldehyde],21.3 ± 15,-4 ± 2,4,2 ± 2
Cc1ccccc1 [Toluene],0.667 ± 3.1,4 ± 2.3,6,2 ± 4
C=CCc1ccc(OC)cc1 [Estragole],-1.33 ± 1.1,-0.5 ± 6.6,-2,9.33 ± 7
